Screening data: PubChem BioAssay, National Center for Advancing Translational Sciences (NCATS)
Hits are enriched below; roughly 13% of the tested compounds scored in any of these assays.
HCMV inh: human cytomegalovirus inhibition. actives 4.5% (n = 410,000). activity change, negative = inhibition, % at 57.5 µM. HFF cells, HCMV-luciferase reporter, 72 h; active compounds read low; in the data active = activity change below about -60%; inconclusive = no clear call, values can overlap the other calls; inactive = above about -39%
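Inhibition of viral replication was scored as loss of reporter luminescence in HFFs infected with HCMV-luciferase (MOI 1 PFU/cell) for 72 h; compounds tested at 2 doses, normalized to buffer and Salinomycin controls.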
Pf growth 96h: P. falciparum growth inhibition at 96 hours; P. falciparum luciferase reporter growth, 96 h; actives 6.9% (n = 320,000); Potency, µM (top dose mostly 28.7 µM), for the others: at the top dose activity change, negative = inhibition, hits mostly inhibitors; also: potency is read from the fitted curve at half-maximal effect
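Cell-based qHTS: luciferase-tagged P. falciparum in erythrocytes (2% hematocrit, 0.05% parasitemia final) incubated with compounds for 96 hours, 37 C, 5% CO2; luciferase detection reagent then added and luminescence measured.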
HCV inhibitor: HCV inhibition; actives 3.4% (n = 340,000); Potency, µM (top dose mostly 41.8 µM), for the others: top-dose activity change, negative = inhibition, actives largely listed as inhibitors; Huh7.5.1 HCVcc-Cre infection, luciferase reporter, 44 h; AID 651820; also: potency is read from the fitted curve at half-maximal effect
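Seed cells (1,000/well) for 4 h; treat with compound and infect with HCVcc-Cre, moi about 0.5. Incubate 44 h, then detect luciferase activity.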
Pf growth 48h: P. falciparum growth inhibition at 48 hours (one generation); P. falciparum luciferase growth in erythrocytes, 48 h; Potency, µM (series often up to 28.7 µM), for the others: at the highest dose activity change, negative = inhibition, hits mostly inhibitors; actives 5.9% (n = 310,000); also: potency is read from the fitted curve at half-maximal effect
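Here the parasites carry a stable luciferase gene and grow inside erythrocytes in Albumax-based RPMI medium with compound for one erythrocytic cycle. Activity is scored as loss of luminescent signal.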
The depositor's hits bear a star; ? = inconclusive; . = no result given; + = active, no number; [ ] = dose if it differs, or a comment. Unless noted, calls follow the shape of the dose curve; as a rule, active = well fitted inhibition curve with a large enough effect; inconclusive = small, poorly fitted or top-dose-only effect, or another doubt; inactive = no such curve, though single readings can be large or run the other way. % is scaled to controls: 0 for no effect and ±100 for the full control effect.

SMILES	HCMV inh	Pf growth 96h	HCV inhibitor	Pf growth 48h
Cc1cccn2c(=O)c(C=C(C#N)C#N)c(N3CCN(C)CC3)nc12	54	7.4µM*	20%	-3%
Cc1ccc(Cn2nnnc2CN2CCC(O)(c3ccccc3F)CC2)cc1	?	39%	12%	15µM*
O=C(COc1ccc(Cl)cc1)OCc1cc(=O)n2nc(C3CCCCC3)sc2n1	7	.	.	.
O=C(O)c1cccc(COc2ccc(CO)cc2Cl)c1	24	?	0%	0.21µM*
COCCOC(=O)C1=C(C)N(c2ccccc2)C(=O)NC1c1cccc([N+](=O)[O-])c1 (configuration not stated)	16	-52%	-4%	?
CC(C)N1C(=O)c2ccccc2N(Cc2ccccc2)S1(=O)=O	-62*	3%	-16%	-17%
CCOC(=O)c1c(NC(=O)c2ccncc2)sc(C)c1C	2	?	?	?
Cc1cc(/C=C(/C#N)C(=O)O)c(C)n1CCC(C)C	-68*	5%	12%	3%
CCCS(=O)(=O)n1nc(-c2ccccc2)cc1N	-13	9.3µM*	-28%	.
CC(C)CN=CC1=C(O)c2ccccc2C1=O	60	272%	25%	220%
Cc1nn(-c2ccc(N3CCCC3)nn2)c(C)c1CCC(=O)Nc1ccc(F)cc1F	-29	.	.	.
CN(C)Cc1nc2ccccc2c(=O)n1Cc1nc(-c2cccc([N+](=O)[O-])c2)cs1	44	?	11µM*	?
CC(=O)N1CCSc2ccc(S(=O)(=O)NCc3ccccc3)cc21	?	-15%	?	18%
CC(C)Cc1ccc(CN2CCCC(NC(=O)c3nn(C)c(=O)c4ccccc34)C2)cc1 (configuration not stated)	-5	10%	?	-18%
COc1ccc(-c2noc(CC(=O)Nc3ccc(C)c(F)c3)n2)cc1	-15	.	.	.
CC(C)(C)NS(=O)(=O)c1ccc(CCC(=O)Nc2cc(Cl)ccc2Oc2ccccc2)cc1	17	.	8.9µM*	4.1µM*
COc1ccc(C(CNC(=O)c2oc3ccccc3c2C)N2CCCC2)cc1 (configuration not stated)	-2	9.3µM*	?	9.3µM*
CCOC(=O)c1ccc(NS(=O)(=O)c2cc(Br)cc3c2N(C(C)=O)C(C)C3)cc1 (configuration not stated)	-29	.	.	.
COc1ccc(S(=O)(=O)N2CCN(CC(=O)Nc3cccc(OC)c3)CC2)cc1	-9	13µM*	16%	-12%
CN(CC(=O)Nc1ccc(F)cc1)c1ccc(S(=O)(=O)N2CCCCC2)cc1[N+](=O)[O-]	-25	?	?	?
CCCCN1CCc2nc(Nc3ccc(OC)cc3OC)ncc2C1	2	.	.	.
COc1ccc(CCN2C(=O)c3[nH]nc(-c4ccccc4O)c3C2c2ccccc2)cc1OC (configuration not stated)	?	8.3µM*	11µM*	9.3µM*
Cc1nn(Cc2ccccc2Cl)c(C)c1NC(=O)c1cc(-c2ccc(F)cc2)on1	2	?	3.5µM*	0%
COc1cc2c(c(OC)c1OC)-c1ccc(OC)c(=O)cc1C(N)CC2 (configuration not stated)	-83*	.	7%	.
CCOc1ccc(NC(=O)C2=C(C)C(=O)OC23CCC(C)CC3)cc1 (configuration not stated)	-39	-27%	-6%	.
SMILES	HCMV inh	Pf growth 96h	HCV inhibitor	Pf growth 48h
Cc1cc(N2CCN(c3ccccn3)CC2)n2c(nc3ccccc32)c1C#N	-16	1%	?	4.7µM*
CCN(CC)S(=O)(=O)c1ccc2c(c1)N(CC(=O)NCCc1ccccc1)C(=O)CO2	20	.	.	.
Cn1nnnc1SCCNS(=O)(=O)c1ccccc1	7	.	-3%	34%
CCOC(=O)c1ccccc1NC(=S)N1CCCCC1	-22	9.3µM*	25%	0%
COC(=O)C1(O)CC(CC(C)C)=NN1C(=O)c1ccccc1 (configuration not stated)	?	0.29µM*	8%	11%
CCOC(=O)c1c(C)oc2nc(C)nc(NCC3CCN(Cc4cccc(Cl)c4)CC3)c12	4	.	.	.
CCC1(CC)NC(=S)NC1=S	13	.	15%	.
COc1cccc2c1cc1c(=O)n(CC(=O)O)nc(C)n12	6	.	.	.
CN(C)c1cccc(Nc2cc3c(cn2)cc(-c2cnn(C)c2)n3C)c1	-32	.	.	.
O=C(OC(c1ccccc1)c1nccc2ccccc12)c1cc([N+](=O)[O-])cc([N+](=O)[O-])c1 (configuration not stated)	-18	10µM*	?	-14%
CCCCN=CN1c2cc(OC)ccc2-n2cccc2C1c1ccccc1 (configuration not stated)	85	.	.	.
COc1cccc(/C=C(/C(=O)OCC(=O)NCC2CCCO2)c2ccccc2)c1 (configuration not stated)	-32	49%	-15%	?
CCn1c(SCc2nc3ccccc3nc2C)nnc1-c1cccs1	-21	-4%	-13%	10µM*
C[C@H](CO)N1C[C@H](C)[C@H](CN(C)C(=O)NC2CCCCC2)OCc2cnnn2CCCC1=O	-7	.	.	.
O=C(Nc1ccc(NC(=O)c2ccco2)cc1)c1ccc2c(c1)OCCO2	-73*	309%	?	-11%
COc1ccc(CCC(=O)Nc2cc(Cl)ccc2OC)cc1	-37	?	?	.
Oc1ccc(/C=N/Nc2nc(N3CCCCCC3)nc(N3CCCCCC3)n2)c(O)c1	-89*	19%	?	?
COc1ccc(CCNc2nnc(Sc3nnnn3-c3ccccc3)s2)cc1OC	-98*	.	14µM*	?
COc1ccc(-c2csc3nc(C)nc(N4CCN(C(C)=O)CC4)c23)cc1OC	8	5%	-1%	4.1µM*
C/C=C/c1ccc(OCCCNC2CCCC2)c(OC)c1	1	.	0.89µM*	?
Cc1ccc(C(=O)Nc2cccnc2)cc1Cl	53	10µM*	-12%	56%
Cc1cc(C)c2c(-n3cccc3)c(C(=O)NCCCN3CCCCC3C)sc2n1 (configuration not stated)	49	.	.	.
Cc1ccc(CN2CCC(NC(=O)c3ccccc3)CC2)cc1	-15	24%	-25%	5%
COc1ccc(S(=O)(=O)c2cnc3ccc(Cl)cc3c2N2CCCCC2C)cc1 (configuration not stated)	-40	.	.	.
Cc1ccccc1C(=O)O/N=C(\c1ccccc1)c1ccccn1	-27	17%	8%	-4%
SMILES	HCMV inh	Pf growth 96h	HCV inhibitor	Pf growth 48h
Nc1c(C(=O)OCC2CCCO2)c2nc3ccccc3nc2n1C1CCCCC1 (configuration not stated)	-31	?	?	?
CCN(CC)CCCNC(=S)N(Cc1cccs1)Cc1cc2cc3c(cc2[nH]c1=O)OCCO3	-104*	?	-7%	?
COc1ccc(NC(=O)c2ccc3c(c2)c(C)c(C)n3Cc2ccc(F)cc2)c(OC)c1	+	.	.	.
CCCCOc1ccc(CNC(=O)c2cccc(NC(=O)N3CCSc4ncccc43)c2)cc1	0	.	.	.
COc1cc(CNC(C)c2ccccc2)cc(Cl)c1OCC(=O)Nc1ccccc1 (configuration not stated)	-39	?	11µM*	12µM*
Cc1cc2nc(/C=C/c3cccnc3)[nH]c2cc1C	-92*	-1%	-7%	-81%
CCOC(=O)CSC1=Nc2ccccc2C2=NC(CC(=O)NCc3cccs3)C(=O)N12 (configuration not stated)	-15	?	-18%	10µM*
